# Source: PubChem BioAssay AID803 (The Scripps Research Institute Molecular Screening Center, 2007)
# About 680 (0.49%) of roughly 140,000 compounds were called active. This is one part of a sample in which actives are shown more often than they occur. Cut-off read from the data, not from the text of the source: active = activation above about 5% (passing the limit was not always enough); inactive = the rest.
# Target: Galanin receptor type 2 (Homo sapiens) (UniProt O43603)
# Test: GALR2 receptor agonists, primary screen, cell-based (AID 803);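 note: 0% = vehicle buffer wells and 100% = reference agonist at full effect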
# Settings: GALR2-expressing cells, agonist activation read-out; at 5.6 µM; stronger effect = higher value
# Galanin receptor type 2 (Homo sapiens), sequence (O43603 whole entry, looked up): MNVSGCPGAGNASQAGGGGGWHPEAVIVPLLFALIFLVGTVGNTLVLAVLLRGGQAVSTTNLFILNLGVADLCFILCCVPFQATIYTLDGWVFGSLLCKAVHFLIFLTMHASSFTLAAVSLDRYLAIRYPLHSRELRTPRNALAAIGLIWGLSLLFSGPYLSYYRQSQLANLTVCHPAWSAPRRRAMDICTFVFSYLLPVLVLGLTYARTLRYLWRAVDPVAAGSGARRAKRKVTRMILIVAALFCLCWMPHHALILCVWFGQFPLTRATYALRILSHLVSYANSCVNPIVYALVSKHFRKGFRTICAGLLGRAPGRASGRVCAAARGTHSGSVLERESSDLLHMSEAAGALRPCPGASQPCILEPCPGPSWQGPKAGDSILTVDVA
row,SMILES,activation
1,O=C(/C=C/c1ccc(Cl)cc1)N1CCN(c2ccccc2[N+](=O)[O-])CC1,-1.19% (inactive)
2,Cc1cc(F)ccc1S(=O)(=O)N1CCCOC1CNC(=O)C(=O)NCCC1=CCCCC1 (stereo not given),-0.65% (inactive)
3,O=C1CC(NNc2ccccc2)C(=O)N1c1cccc(Cl)c1 (stereo not given),-2.24% (inactive)
4,CCC(C)NC(=O)c1ccc(N2CCC3(CC2)OCCO3)c([N+](=O)[O-])c1 (stereo not given),1.63% (inactive)
5,COc1cccc(N2CCN(C(=O)Nc3ccc4c(c3)NC(=O)CO4)CC2)c1,-2.77% (inactive)
6,O=C(CSc1ncn[nH]1)Nc1ccnc2ccccc12,-2.63% (inactive)
7,CCc1nnc(NS(=O)(=O)c2ccc(N=Cc3c(C)[nH]n(-c4ccc(C)cc4)c3=O)cc2)s1,-3.95% (inactive)
8,COc1ccc(NC(=S)SC)cc1OC,-0.23% (inactive)
9,Cc1ccc(-c2cn3cc([N+](=O)[O-])ccc3n2)cc1,-1.19% (inactive)
10,NCCCC[C@@H]1NC(=O)[C@H](CCC(=O)O)NC(=O)c2cc([N+](=O)[O-])cc(I)c2NCC[C@@H](C(N)=O)NC1=O,-0.98% (inactive)
11,OC(COCc1ccco1)CN1CCN(c2ccccc2)CC1 (stereo not given),-1.72% (inactive)
12,CC(Oc1ccccc1)C(=O)Nc1oc(-c2ccco2)c(-c2ccco2)c1C#N (stereo not given),-0.85% (inactive)
13,O=S(=O)(c1ccc(F)cc1)N1CCN(C(=S)NC2CCCC2)CC1,-1.23% (inactive)
14,COc1cccc(C(=O)c2cc3ccc(O)cc3oc2=O)c1,2.29% (inactive)
15,Cn1c(=O)oc2cc(S(=O)(=O)N3CCC(C(=O)Nc4ccc(OC(F)(F)F)cc4)CC3)ccc21,9.92% (active)
16,CC(C)(C)OC(=O)c1c(N)n(CCCN2CCCC2=O)c2nc3ccccc3nc12,3.75% (inactive)
17,CCN(CC)c1ccc(S(=O)(=O)N2CCOCC2)cc1NC(=O)CSc1cccc[n+]1[O-],-0.35% (inactive)
18,COc1ccc(-c2cc3ccc(OCc4nn[nH]n4)cc3oc2=O)cc1,0.01% (inactive)
19,CC(=O)c1sc(N/N=C\c2ccc(C)cc2)nc1C,2.02% (inactive)
20,Cc1csc(NC(=O)c2ccc(-c3ccc(Cl)cc3Cl)o2)n1,8.53% (active)
21,Cc1[nH]c2ccccc2c1/C=N\NC(=O)Cn1nnc(-c2ccccc2)n1,5.32% (active)
22,O=C(Cn1nnc(-c2ccccc2)n1)N/N=C/c1ccc(-c2ccc(Cl)cc2)o1,-0.89% (inactive)
23,Cc1ccc(-c2cc(N)on2)cc1,-1.6% (inactive)
24,CCOC(=O)c1oc2c(CN3CCN(C)CC3)c(O)ccc2c(=O)c1-c1ccc(Br)cc1,-1.12% (inactive)
25,CN1OC(COC(=O)c2ccc(Cl)cc2)CC1c1ccccc1 (stereo not given),-1.93% (inactive)

row,SMILES,activation
1,CCCCn1c(O)c(N=NC(=O)Cn2c(C(F)(F)F)nc3ccccc32)c2ccccc21,-0.64% (inactive)
2,CC(=O)NCCC(=O)Nc1nc(C)c(Cc2ccc3c(c2)OCO3)s1,-0.64% (inactive)
3,CC1Cc2ccccc2N1C(=O)CSc1nnc(-c2ccc(S(=O)(=O)N3CCCC3)cc2)n1C (stereo not given),-1.17% (inactive)
4,COCCCNC(=S)NC(=O)c1ccc([N+](=O)[O-])cc1,-2.33% (inactive)
5,O=S(=O)(O)c1nc2ccccc2n1Cc1ccc(Cl)cc1,-2.3% (inactive)
6,CCOc1ccc2nc(Nc3nc4ccc(NC(C)=O)cc4s3)sc2c1,35.2% (active)
7,CC(=O)NC(Cc1ccccc1)C(=O)NC1CCN(c2ncccc2[N+](=O)[O-])CC1 (stereo not given),-0.16% (inactive)
8,O=C(Nc1ccccc1F)c1ccccc1-c1ccccc1,-0.61% (inactive)
9,CCOc1ccc2nc(NC(=O)c3cc([N+](=O)[O-])ccc3N3CCOCC3)sc2c1,-0.53% (inactive)
10,O=S(=O)(Nc1ccccn1)c1ccc(Oc2ccccc2)cc1,-1.45% (inactive)
11,CN(C)CCCn1c(N)c(C#N)c2nc(C#N)c(C#N)nc21,5.27% (inactive)
12,O=C1N/C(=C/c2cccn2-c2ccccc2)C(=O)N1c1cccc(Cl)c1,6.96% (active)
13,CCOc1ccc(C(O)Cn2c(=N)n(CCN3CCCCC3)c3ccccc32)cc1 (stereo not given),25.8% (active)
14,O=C(CCc1ccc(S(=O)(=O)N2CCOCC2)cc1)NN=C1CCCCCCC1,-0.53% (inactive)
15,O=C(O)c1cccc(N2C(=O)Nc3ccccc3N2O)c1,-0.65% (inactive)
16,CCOc1ccccc1C1C(C(=O)OC)=CN(C)C=C1C(=O)OC,10.7% (active)
17,Cc1csc(NC(=S)Nc2cccc(Cl)c2)n1,-0.28% (inactive)
18,Cc1ccc2nc(-c3ccccc3)cc(C(=O)O)c2c1,-0.75% (inactive)
19,C/C(CCC(=O)OC[C@H]1O[C@H](C#Cc2ccccc2)C=C[C@@H]1Oc1ccc(C)cc1)=N\OC[C@@H](O)[C@H]1O[C@@H]2OC(C)(C)O[C@@H]2[C@H]1O,-0.18% (inactive)
20,O=c1oc2cc(O)ccc2cc1-c1ccc(F)cc1,14.9% (active)
21,CCCOc1ccc(C(=O)C(CCC(CNCC)C(=O)c2ccc(OCCC)cc2)CNCC)cc1 (stereo not given),24.7% (active)
22,COc1ccc(C2=NN(C(=O)c3cccnc3)C(c3ccccc3)C2)cc1 (stereo not given),-0.17% (inactive)
23,O=C(Nc1cccc2ncccc12)c1ccc(-c2ccc(Cl)cc2Cl)o1,-3.29% (inactive)
24,Cc1cccc(C(=O)NC(=S)N2CCN(c3ccc([N+](=O)[O-])cc3)CC2)c1,0.09% (inactive)
25,COc1cc(NC(=O)c2cc([N+](=O)[O-])ccc2Br)ccc1NC(=O)c1ccco1,-2.01% (inactive)

row,SMILES,activation
1,Cc1ccsc1C(C(=O)NC1CCCCC1)N(C(=O)Cc1cccs1)C1CC1 (stereo not given),0.48% (inactive)
2,Cc1cc[n+](-c2[nH]c(=O)sc2/C=N/NC(=O)c2ccccc2[O-])cc1C,1.06% (inactive)
3,CC(C)Cn1c(N)c(C(=O)NCc2cccs2)c2nc3ccccc3nc21,29.6% (active)
4,CCNS(=O)(=O)c1ccc(NC(=O)c2cncc(Br)c2)cc1,-1.39% (inactive)
5,C/C(CC(=O)Nc1cccc(F)c1)=N\NC(=O)C(=O)NC1CCCCC1,-0.33% (inactive)
6,CC(Sc1cccc[n+]1[O-])C(=O)Nc1cccc(S(=O)(=O)N2CCOCC2)c1 (stereo not given),-0.5% (inactive)
7,CC(=O)Nc1ccc(/C(C)=N/NC(=O)CN(c2ccccc2Br)S(C)(=O)=O)cc1,-0.42% (inactive)
8,COc1ccc(C(C[N+](=O)[O-])n2nc(C)cc2C)cc1 (stereo not given),5.52% (active)
9,CCCn1nc(NS(=O)(=O)c2ccccc2)c2cc3cc(C)ccc3nc21,-2.05% (inactive)
10,O=[N+]([O-])c1ccccc1SNc1ccccn1,10.3% (active)
11,Cc1ccccc1N(C(=O)Cc1cccs1)C(C(=O)NC1CCCCC1)c1cn(C)nc1C (stereo not given),-0.31% (inactive)
12,CCOC(=O)Cn1c(SC)nc2sc3c(c2c1=O)CC(C)(C)OC3,-1.18% (inactive)
13,COc1ccc(OCc2cn3c(C)cc(C)nc3n2)cc1,-0.2% (inactive)
14,O=C(Nc1cccc(NC(=O)N2CCN(c3ccccc3)CC2)c1)N1CCN(c2ccccc2)CC1,-2.65% (inactive)
15,CCOc1ccccc1NC(=O)c1cccnc1,0.49% (inactive)
16,COc1ccc(S(=O)(=O)NC(C)C(=O)Nc2cccc([N+](=O)[O-])c2)cc1 (stereo not given),-0.92% (inactive)
17,Cc1cnc(NC(=O)CSc2nnc(-c3ccc(Cl)cc3Cl)n2N)s1,-1.9% (inactive)
18,Cc1cc2c(C)nc(N/N=C/c3ccccc3)nc2o1,0.45% (inactive)
19,CCC(C)C(=O)Nc1cc([N+](=O)[O-])ccc1Cl (stereo not given),-0.24% (inactive)
20,Cc1cc(C)nc(-n2ncc3c2CC(c2ccc(C(C)C)cc2)CC3=O)n1 (stereo not given),0.11% (inactive)
21,CCOC(=O)Cc1csc(NC(=O)Nc2ccccc2)n1,-2.31% (inactive)
22,COc1cc(CN2CC(C)CC(C)C2)cc([N+](=O)[O-])c1O (stereo not given),0.36% (inactive)
23,CCc1cc(C(=O)OC)c(NC(=O)CC2Sc3ccc(C(F)(F)F)cc3NC2=O)s1 (stereo not given),1.46% (inactive)
24,CC1(C)CC(=O)C=C(NCCCN2CCCC2=O)C1,-3.74% (inactive)
25,O=c1cc(CO)oc(C(Nc2cccc([N+](=O)[O-])c2)c2ccccn2)c1O (stereo not given),0.7% (inactive)

row,SMILES,activation
1,CCNc1nc(NC(C)C)nc(N2CC(=O)N(CC(=O)OCC)C2=N)n1,0.96% (inactive)
2,CC(=O)c1ccc(NC(=O)Nc2ccc([N+](=O)[O-])cc2C)cc1,-1.71% (inactive)
3,O=C1c2cccc3cccc(c23)N1CN1CCN(c2ccccn2)CC1,-1.31% (inactive)
4,Cc1ccc(S(=O)(=O)N2CCN(CC(=O)N/N=C/c3cc([N+](=O)[O-])ccc3Cl)CC2)cc1,-0.78% (inactive)
5,COc1cc(NS(=O)(=O)c2ccc(N=Cc3c(C)[nH]n(-c4ccccc4)c3=O)cc2)nc(OC)n1,-4.11% (inactive)
6,CCc1ccc(-c2nn(-c3ccccc3)cc2CSC(=N)N)cc1,5.34% (active)
7,CCCNC(=O)c1c(N)n(-c2ccc(S(N)(=O)=O)cc2)c2nc3ccccc3nc12,35.1% (active)
8,CCOC(=O)CSc1nc2sc3c(c2c(=O)[nH]1)CC(C)(C)OC3,-2.5% (inactive)
9,FC(F)(F)c1cc(-c2cccs2)nc(NCc2ccco2)n1,-1.85% (inactive)
10,COc1ccc(C(=O)CN2C(=O)NC(C)(c3ccc(C)cc3)C2=O)cc1OC (stereo not given),10.3% (active)
11,CCC(CC)C(=O)N1CCN(c2cccc(C)c2C)CC1,-1.21% (inactive)
12,CCc1nnc(NC(=O)C2CC(=O)N(c3ccc4c(c3)OCCO4)C2)s1 (stereo not given),0.1% (inactive)
13,CSc1nc(-c2ccccc2)nc(C(Cl)Cl)n1,8.01% (active)
14,O=C(Nc1cccc(Cl)c1)Nc1ccccc1NS(=O)(=O)c1cccs1,-0.87% (inactive)
15,CCc1ccc(Oc2coc3cc(OC(=O)c4cc5ccccc5oc4=O)ccc3c2=O)cc1,0.76% (inactive)
16,Cc1ccc(CCC(=O)Nc2ncc(Cc3cc(Cl)ccc3Cl)s2)o1,8.73% (active)
17,CC/C(C)=N/Nc1nc2sc3c(c2c(=O)[nH]1)CC(C)(C)OC3,25.2% (active)
18,CCC(=O)Nc1c(S(=O)(=O)c2ccccc2)c2nc3ccccc3nc2n1Cc1ccccc1,2.15% (inactive)
19,CCCCNS(=O)(=O)c1ccc2nc(SCC(=O)Nc3cc(C)cc(C)c3)[nH]c2c1,-1.87% (inactive)
20,CC(C)(C)c1ccc(C(=O)NCCn2c(N)c(C#N)c3nc4ccccc4nc32)cc1,6.59% (active)
21,Cc1ccccc1C(CC(=O)c1cccs1)C(C#N)C#N (stereo not given),-0.23% (inactive)
22,N=c1n(CCc2ccccc2)c2ccccc2n1Cc1ccccc1F,-1.04% (inactive)
23,Cc1cc(C(=O)N/N=C/c2ccc(O)c([N+](=O)[O-])c2)c(C)n1-c1ccc(F)cc1,1.21% (inactive)
24,CC1(C)CC(=O)C=C(NCCCNC2CCCCC2)C1,-0.48% (inactive)
25,N#Cc1c(C(F)(F)F)cc(-c2ccccc2)nc1SCC(=O)N1CCOCC1,-2.74% (inactive)
